# Test results reported in PubChem BioAssay.
# Activity calls are given as the source filed them.
# How the values were obtained:
# [1] = tested on: Human papillomavirus type 1a protein E7 (residues 44-93); test: small molecules binding HPV E7 44-93 – biochemical, small-molecule microarray, residues 44-93, 635 nm fluorescence, primary screen (AID 1108); conditions: fluorescence 635 nm, higher = more signal;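 note: E7 fragment applied at 1 µg/mL in TBST for 1 h at 4 C; score combines spot fluorescence with its signal to noise ratio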
# [2] = hepatitis C replication reporter changes, two-sided – Huh7 cells, luciferase reporter, HCV replication inhibitor project, primary screen (AID 1109); conditions: Huh7 HCV replicon luciferase reporter, 48 h; higher = more signal;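 note: huh7 hepatoma cells harbouring a luciferase neomycin HCV replicon reporter; luciferase luminescence as measure of HCV replicon replication; test concentration not given here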
# [3] = target: Left-right determination factor 2 (Homo sapiens) (UniProt O00292); test: small molecules binding LEFTY2 protein – biochemical, small-molecule microarray, 635 nm fluorescence scan, primary screen (AID 1110); conditions: higher = more signal
# [4] = target: Calmodulin-1 (Homo sapiens) (UniProt P0DP23); test: small molecules binding calmodulin-1 with EGTA – biochemical, small-molecule microarray, Cy5-labelled CALM1, profiling panel (AID 1111); conditions: Cy5-CALM1 binding fluorescence, higher = more signal;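 note: labelled calmodulin applied in Tris saline Tween buffer holding calcium plus EGTA and DTT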
# [5] = target: Calmodulin-1 (Homo sapiens) (UniProt P0DP23); test: small molecules binding Ca-loaded calmodulin-1 – biochemical, small-molecule microarray, Cy5-labelled CALM1, plus calcium, artefact control for SMM control-protein annotation, profiling panel (AID 1112); conditions: Cy5-CALM1 binding fluorescence, higher = more signal;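 note: score merges spot fluorescence with signal to noise from triplicate slides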
# [6] = probe aWnt5a binding to arrayed compounds – biochemical, biotinylated probe, 635/667 nm fluorescence, primary screen (AID 1113); conditions: small-molecule microarray, higher = more signal;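 note: score merges 667 nm fluorescence intensity with signal-to-noise per printed feature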
# [7] = probe aShh binding to arrayed compounds – biochemical, biotinylated probe, 635/667 nm fluorescence, primary screen (AID 1114); conditions: small-molecule microarray, higher = more signal;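 note: probe is biotin-labelled aShh protein from a stem cell growth factor screen; measures binding of labelled protein to compounds printed on the slide; score merges feature fluorescence at 667 nm with signal-to-noise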
# [8] = probe aNog binding to arrayed compounds – biochemical, biotinylated probe, 635/667 nm fluorescence, primary screen (AID 1115); conditions: small-molecule microarray, higher = more signal;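 note: probe is biotinylated aNog protein used at 0.15 µg/mL for 1 h at 4 C; z-score combines 667 nm fluorescence of each spot with its signal to noise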
# [9] = target: Torsin-1A-interacting protein 1 (Homo sapiens) (UniProt Q5JTV8); test: compound microarray binding of lysate hLAP1 – cell lysate, small-molecule microarray, COS7 lysate, 635/667 nm fluorescence, primary screen (AID 1116); conditions: 635 nm fluorescence, higher = more signal
# [10] = target: Alpha-bungarotoxin (Bungarus multicinctus) (UniProt P60615); test: compounds binding labelled alpha-BTX control protein – biochemical, small-molecule microarray, Alexa647 label, 635/667 nm fluorescence, artefact control for SMM control protein annotation, profiling panel (AID 1117); conditions: alpha-BTX-A647 binding fluorescence, higher = more signal
# Albumin (Bos taurus) = Albumin (Bos taurus) (UniProt P02769); test: compounds binding labelled BSA control protein – biochemical, small-molecule microarray, Alexa647 label, 635/667 nm fluorescence, artefact control for SMM control protein annotation, profiling panel (AID 1118); conditions: BSA-A647 binding, fluorescence 635 nm, higher = more signal;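 note: score merges 667 nm emission intensity and signal-to-noise per printed compound spot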
# [11] = probe aXIP binding to arrayed compounds – biochemical, NeuroSMM set, 635/667 nm fluorescence, primary screen (AID 1119); conditions: small-molecule microarray, higher = more signal, called active from +8 up or from −8 down;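 note: probe is the protein aXip251-270 applied at 1 µg/mL to compound-printed slides; binding of probe to printed compounds measured as 667 nm fluorescence plus signal to noise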
# [12] = probe aNOTCH3 binding on compound microarray – biochemical, small-molecule microarray, 635/667 nm fluorescence, primary screen (AID 1120); conditions: higher = more signal;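 note: probe is a biotin-tagged antibody raised against NOTCH3 rather than NOTCH3 protein; score merges spot fluorescence near 667 nm with spot signal to noise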
# [13] = probe aNOTCH2 binding on compound microarray – biochemical, small-molecule microarray, 635/667 nm fluorescence, primary screen (AID 1121); conditions: higher = more signal;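 note: score merges feature fluorescence read at 667 nm with its signal to noise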
# [14] = target: Carbonic anhydrase 2 (Homo sapiens) (UniProt P00918); test: compounds binding carbonic anhydrase 2 – biochemical, small-molecule microarray, Alexa647-labelled CAII, profiling panel (AID 1122); conditions: CAII-A647 binding fluorescence, higher = more signal
# [15] = COS7 lysate on small-molecule microarray, probe aHis, 635 nm (AID 1123); conditions: COS7 cell lysate, fluorescence, higher = more signal;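 note: z-score combines 667nm fluorescence intensity with signal-to-noise per printed compound spot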
# [16] = probe aLAP1 signal on lysate-treated microarray – cell lysate, small-molecule microarray, COS7 lysate, primary screen (AID 1124); conditions: probe aLAP1, fluorescence, higher = more signal;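 note: lysate comes from COS7 cells expressing LAP1 and is applied at 0.3 µg/mL; score merges spot fluorescence near 667 nm with signal-to-noise over triplicate slides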
# Sam68 (KHDRBS1) = test: compounds binding KHDRBS1 protein – biochemical, small-molecule microarray, 635 nm fluorescence, primary screen (AID 1125); conditions: higher = more signal;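 note: score merges 667 nm channel intensity with signal to noise over triplicate slides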
# [17] = tested on: Chordin-like protein 2 (CHRDL2); test: compounds binding chordin-like 2 – biochemical, small-molecule microarray, 635 nm fluorescence, primary screen (AID 1126); conditions: fluorescence 635 nm, higher = more signal;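 note: printed compound slides probed with Chrdl2 protein at 4 µg/mL for 1 h at 4 C; score merges 667 nm emission intensity with signal to noise over three replicate slides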
# [18] = target: Concanavalin-A (Canavalia ensiformis) (UniProt P02866); test: compounds binding concanavalin A lectin – biochemical, small-molecule microarray, Alexa647 label, 635 nm, artefact control for SMM control protein annotation, primary screen (AID 1127); conditions: ConA-A647 binding fluorescence, higher = more signal;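 note: z combines 667 nm emission intensity with signal-to-noise across three replicate slides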
# Chain of Concanavalin-A (Canavalia ensiformis) (P02866 whole entry, looked up): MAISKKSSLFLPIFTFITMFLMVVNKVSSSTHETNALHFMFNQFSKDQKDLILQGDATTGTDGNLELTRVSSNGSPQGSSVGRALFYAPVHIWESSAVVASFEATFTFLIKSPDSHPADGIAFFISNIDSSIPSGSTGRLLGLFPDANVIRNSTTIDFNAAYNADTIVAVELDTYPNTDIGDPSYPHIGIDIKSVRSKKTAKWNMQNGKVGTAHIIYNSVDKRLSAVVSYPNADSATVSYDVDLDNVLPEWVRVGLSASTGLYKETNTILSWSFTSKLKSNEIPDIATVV
# Chain of Torsin-1A-interacting protein 1 (Homo sapiens) (Q5JTV8 whole entry, looked up): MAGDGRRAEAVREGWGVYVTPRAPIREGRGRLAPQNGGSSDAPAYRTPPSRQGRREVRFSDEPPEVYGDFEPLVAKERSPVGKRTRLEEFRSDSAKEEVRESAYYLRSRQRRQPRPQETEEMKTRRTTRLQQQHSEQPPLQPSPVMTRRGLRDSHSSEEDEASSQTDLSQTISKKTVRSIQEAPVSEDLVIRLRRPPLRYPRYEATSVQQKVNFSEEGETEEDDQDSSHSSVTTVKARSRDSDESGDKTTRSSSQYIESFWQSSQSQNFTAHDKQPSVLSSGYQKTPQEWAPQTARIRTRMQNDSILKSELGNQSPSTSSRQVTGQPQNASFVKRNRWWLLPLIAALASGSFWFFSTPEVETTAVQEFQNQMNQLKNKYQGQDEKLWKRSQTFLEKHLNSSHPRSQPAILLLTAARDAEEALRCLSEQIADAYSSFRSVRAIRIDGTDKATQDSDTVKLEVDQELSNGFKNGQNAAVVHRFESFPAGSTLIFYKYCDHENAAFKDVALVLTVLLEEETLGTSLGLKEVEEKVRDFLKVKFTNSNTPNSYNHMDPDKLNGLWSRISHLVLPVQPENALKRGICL
# Chain of Left-right determination factor 2 (Homo sapiens) (O00292 whole entry, looked up): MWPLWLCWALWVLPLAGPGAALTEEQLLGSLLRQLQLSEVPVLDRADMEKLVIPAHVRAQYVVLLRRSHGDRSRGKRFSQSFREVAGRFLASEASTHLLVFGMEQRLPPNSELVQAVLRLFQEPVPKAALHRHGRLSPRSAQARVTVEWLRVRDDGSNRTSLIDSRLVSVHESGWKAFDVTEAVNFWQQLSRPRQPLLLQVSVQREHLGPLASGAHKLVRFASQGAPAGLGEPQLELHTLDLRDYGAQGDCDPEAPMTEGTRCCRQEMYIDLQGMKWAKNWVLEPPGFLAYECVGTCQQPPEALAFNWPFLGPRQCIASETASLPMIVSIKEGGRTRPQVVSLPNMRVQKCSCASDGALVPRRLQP
# Chain of Alpha-bungarotoxin (Bungarus multicinctus) (P60615 whole entry, looked up): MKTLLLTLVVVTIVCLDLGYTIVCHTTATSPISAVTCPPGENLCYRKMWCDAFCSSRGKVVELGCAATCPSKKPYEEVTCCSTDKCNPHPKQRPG
# Chain of Albumin (Bos taurus) (P02769 whole entry, looked up): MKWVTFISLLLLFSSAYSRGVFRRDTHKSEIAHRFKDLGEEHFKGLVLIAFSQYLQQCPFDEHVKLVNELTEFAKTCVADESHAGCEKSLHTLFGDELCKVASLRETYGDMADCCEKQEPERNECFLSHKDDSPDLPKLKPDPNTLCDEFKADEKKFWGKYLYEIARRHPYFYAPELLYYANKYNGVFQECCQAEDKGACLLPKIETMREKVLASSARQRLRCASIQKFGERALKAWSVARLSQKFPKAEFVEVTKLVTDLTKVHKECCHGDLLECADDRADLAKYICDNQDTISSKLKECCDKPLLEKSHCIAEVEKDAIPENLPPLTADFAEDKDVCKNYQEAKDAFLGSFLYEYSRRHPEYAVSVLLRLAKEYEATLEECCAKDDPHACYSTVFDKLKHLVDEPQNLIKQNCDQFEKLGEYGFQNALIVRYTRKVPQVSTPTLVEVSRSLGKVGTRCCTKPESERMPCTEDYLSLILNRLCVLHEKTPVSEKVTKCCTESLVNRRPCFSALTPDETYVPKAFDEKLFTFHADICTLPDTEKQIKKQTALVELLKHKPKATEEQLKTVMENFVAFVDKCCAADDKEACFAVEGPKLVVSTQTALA
Structure (SMILES),composite z-score [1],z-score [2],composite z-score [3],composite z-score [4],composite z-score [5],composite z-score [6],composite z-score [7],composite z-score [8],composite z-score [9],composite z-score [10],composite z-score (Albumin (Bos taurus)),composite Z-score [11],composite z-score [12],composite z-score [13],composite z-score [14],composite z-score [15],composite z-score [16],composite z-score (Sam68 (KHDRBS1)),composite z-score [17],composite z-score [18]
C[N+](C)(C)CCCC[C@@H]1NC(=O)[C@H]2C[C@@H](C(=O)NCCCCCN)[C@@H](c3ccc(O)cc3)N2C1=O,-0.0195,0.493,1.34,1.67,0.631,-0.0403,-0.0886,0.177,1.52,2.54,0.567,-0.116 (inactive),-0.0586,-0.053,0.67,1.14,0.736,1.3,0.444,1.18
CCCCCCc1nc(-c2ccc(OC)nc2)c(C)c2c1[Si](C(C)C)(C(C)C)OC2,-0.329,-0.603,0.445,-0.0398,-0.257,-0.0462,-0.154,-0.129,-0.391,-0.304,-0.854,0.268 (inactive),-0.122,-0.12,-0.195,-0.039,-0.459,0.18,0.492,-0.141
CC(C)[Si]1(C(C)C)OCc2cc(-c3ccc(-c4ccc(Cl)c(Cl)c4)o3)nc(-c3ccc(Oc4ccccc4)cc3)c21,-1.76,-0.105,-1.44,-0.168,0.698,-0.265,-0.243,-0.132,-1.22,-1.55,-0.753,-1.23 (inactive),-0.292,-0.197,-0.554,-0.558,-0.397,-1.08,-1.24,-1.08
C=CCNC(=O)[C@@H]1[C@H]2C(=O)O[C@H](c3ccccc3)[C@H](c3ccccc3)N2[C@H](c2ccc(O)cc2)[C@@]12C(=O)N(C(=O)OCCOC)c1ccc(C#CCC(C(=O)OC)C(=O)OC)cc12,1.39,-0.598,0.434,0.635,0.0394,-0.001,0.151,-0.1,1.42,1.11,0.366,0.903 (inactive),0.0813,-0.084,0.271,1.33,0.793,1.3,0.413,0.601
C=CC[C@@]1(C(=O)NCCCOC)N=C(c2ccc(OCCCO)cc2)O[C@@H]1c1ccccc1CN=[N+]=[N-],1.42,-2.12,0.266,1.66,0.414,0.0391,-0.13,0.396,0.957,1.19,0.829,0.202 (inactive),0.518,-0.108,0.596,2.61,0.159,1.29,0.0984,1.08
CCCC1(C(=O)OC)C=C2C(=C(C(C)C)C(=O)C2C)CN1 (stereo not given),-0.311,-0.808,-0.557,0.312,0.771,0.0375,0.381,0.658,2.29,-0.593,0.844,0.382 (inactive),-0.0288,0.0788,0.0703,0.614,0.976,-1.36,-0.454,-0.981
OCCCc1cc[n+](Cc2cc3c(cc2Br)OCO3)cc1,-0.945,1.05,-1.12,-1.81,0.172,-0.147,-0.207,-0.172,-0.81,-2.04,0.038,-0.0354 (inactive),0.0785,-0.112,-0.213,-0.608,0.324,-0.724,-0.418,-1.9
C=CC[C@H](OC(=O)Nc1ccc(SC)cc1)c1ccc(O)c(F)c1,-0.419,0.599,-0.722,-0.652,-0.328,-0.147,-0.0709,-0.267,1.82,-0.165,0.333,0.514 (inactive),-0.246,-0.168,0.577,0.596,-0.172,-1.28,-0.174,-0.873
C=C(COC)C(=O)CC[C@@H](OC(=O)c1ccccc1-c1ccccc1C(=O)O)c1ccccc1OCCO,0.933,-1.91,0.585,-0.537,-1.2,-0.232,-0.17,0.153,3.7,-0.217,-0.597,0.49 (inactive),-0.122,-0.0174,0.531,-0.381,1.67,0.448,0.538,0.0185
O=C/C=C/c1ccc(-c2ccccc2)cc1,-1.06,0.861,0.435,-0.501,-0.524,-0.129,-0.341,-0.739,-0.0833,0.27,-1.04,-0.646 (inactive),-0.172,-0.0843,-0.202,-0.327,1.35,-0.789,0.438,-0.518
O=C1N(Cc2ccccc2)Cc2ccccc2C[C@@]12COC(c1ccc(OCCCO)cc1)=N2,1.19,-3.52,-0.0607,0.273,0.519,-0.043,0.0287,1.09,0.724,0.491,-0.0983,0.852 (inactive),0.133,0.12,0.461,2.08,0.4,1.22,0.303,0.864
